HCMV inh: qHTS Assay for inhibitors of the human cytomegalovirus (HCMV) | HFF cells, HCMV-luciferase reporter, 72 h; active compounds read low | activity change, negative = inhibition, % at 57.5 µM | 410,000 compounds, 4.5% hits | AID 1259415, 2018; in the data active means activity change below about -60%; inconclusive means no clear call, values can overlap the other calls; inactive means above about -39%; further: on the % scale 0 is the no-effect control and ±100 the full control effect
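HFF cells seeded 16 h at 37C, treated with compounds, infected with luciferase-reporter HCMV at MOI 1 PFU/cell; luciferase read at 72 h post infection, normalized to buffer-only and Salinomycin controls.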
HCV inh: qHTS Assay for Inhibitors of Hepatitis C Virus (HCV) | Huh7.5.1 HCVcc-Cre infection, luciferase reporter, 44 h | Potency, µM (doses to about 41.8 µM), inactives show top-dose activity change, negative = inhibition, usual class: inhibitors | 340,000 compounds, 3.4% hits; further: potency means the concentration at half of the fitted maximal effect; on the % scale 0 is the no-effect control and ±100 the full control effect
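Cells (1,000/well) were plated 4 h before compound, then infected with HCVcc-Cre virus (~0.5 moi). After 44 h further culture, infection was read as luciferase luminescence following a 15 min substrate incubation at room temperature.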
Pf growth 96h: Primary qHTS for delayed death inhibitors of the malarial parasite plastid, 96 hour incubation. P. falciparum luciferase reporter growth, 96 h. Potency, µM (titrated, usually from 28.7 µM), inactives show at the highest dose activity change, negative = inhibition, most hits filed as inhibitors. 320,000 compounds, 6.9% hits. AID 504834, 2011; further: potency means the concentration at half of the fitted maximal effect; on the % scale 0 is the no-effect control and ±100 the full control effect
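Luminescence readout: decreased luciferase signal marks inhibited growth of reporter-expressing P. falciparum in infected red cells (2% hematocrit, 0.05% parasitemia final), exposed to compound two generations (96 h, 37 C, 5% CO2).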
Shiga toxin inh: A qHTS for Small Molecule Inhibitors of Shiga Toxin | Vero cells, Shiga toxin protein synthesis inhibition reporter | inhibition, % at 38.7 µM | 290,000 compounds, 9.2% hits | AID 2315, 2010; in the data active means inhibition mostly above about 28%, no sharp cut-off; inactive means mostly below about 43%; further: 0% is about no effect
Pf growth 48h: Primary qHTS for delayed death inhibitors of the malarial parasite plastid, 48 hour incubation; P. falciparum luciferase growth in erythrocytes, 48 h; Potency, µM (doses to about 28.7 µM), for the others: at the top dose activity change, negative = inhibition, hits mostly inhibitors; 310,000 compounds, 5.9% hits; further: potency means the concentration at half of the fitted maximal effect; on the % scale 0 is the no-effect control and ±100 the full control effect
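Parasite viability was followed by luminescence of a genomically integrated firefly luciferase. Cultures held 0.1% parasitemia at 2% hematocrit (final), incubated under 5% CO2 at 37 C.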
CHX counter: Cycloheximide Counterscreen for Small Molecule Inhibitors of Shiga Toxin; cell reporter, cycloheximide protein synthesis inhibition counterscreen; max response, %; 300,000 compounds, 12% hits; AID 2314, 2010; in the data active means max response mostly above about 13%, no sharp cut-off; inactive means mostly below about 14%; further: read at 38.3 µM for the half of the compounds with a filed dose; 0% is about no effect
* = called active by the depositor; i = inactive; ? = inconclusive; nt = no result given; [ ] = another dose, or the depositor's remark. Rows were chosen to be rich in hits. Some 21% of all compounds tested hit in one or more screens of this group. Unless noted, the call rests on the fitted dose curve; in most records, active means well fitted inhibition curve with a large enough effect; inconclusive means small, poorly fitted or top-dose-only effect, or another doubt; inactive means no such curve, though single readings can be large or run the other way.

SMILES	HCMV inh	HCV inh	Pf growth 96h	Shiga toxin inh	Pf growth 48h	CHX counter
Cc1c(-n2cc(C(=O)O)c(=O)c3cc(F)c(N4CCCC4)c(F)c32)c(=O)n(-c2ccccc2)n1C	-10	11%	42%	-7	-11%	-2
COc1ccc(CNC(=O)c2cnc(N3CCCC3)nc2C)cc1	-11	nt	nt	nt	nt	nt
CCC(C)Nc1nc2c(c(=O)n(C)c(=O)n2C)n1Cc1ccc(Cl)cc1 (stereo unspecified)	66	-11%	6.6µM*	-3	?	-3
COc1ccccc1N(CC(=O)Nc1ccc2c(c1)OCCO2)S(C)(=O)=O	-17	-8%	?	10	15%	-1
Cn1nnnc1N=N/C(=N/Nc1ccccc1)c1ccccc1	-86*	4µM*	?	45	?	17*
CC(C)(C)N=C1NN=C(c2ccc(Cl)cc2)CS1	?	10µM*	-71%	91*	-58%	70*
CCN(CC)CCNc1ccc(CO)c2sc3ccccc3c(=O)c12	-96*	?	2.9µM*	-15	3.7µM*	-3
COC(=O)[C@@]1(Cc2ccc(F)cc2)[C@H]2c3cc(C(=O)N(C)C)n(Cc4ccc(OC)c(OC)c4)c3C[C@H]2CN1C(=O)c1ccccc1	18	5%[8.37 µM]	5.2µM*	-7	?	-4
Cc1cc(C)n(-c2nc3ccccc3c(=O)n2OCc2ccc(Cl)cc2)n1	-10	-10%	?	11	?	1
CC(=O)c1ccccc1NC(=O)CCNC(=O)c1ccco1	?	8%	11%	27	9%	18*
CCCCN(C)S(=O)(=O)c1ccc(NC2=NS(=O)(=O)c3ccccc32)cc1	4	nt	nt	nt	nt	nt
COCCNC(=O)c1ccc2c(=O)n(Cc3ccco3)c(SCC(=O)Nc3ccc(OC)cc3OC)nc2c1	?	?	?	-4	?	-6
CC(C)(C)OC(=O)CNC(=O)c1[nH]cnc1C(=O)Nc1ccc(CNC(=O)OC(C)(C)C)cc1	39	?	13µM*	10	13µM*	5
COc1cccc(-c2cc(NC=O)c3ncc(-c4cc(OC)c(OC)c(OC)c4)n3c2)c1	-81*	nt	nt	nt	nt	nt
COc1ccc(OC)c(NC(=O)C2COc3ccccc3O2)c1 (stereo unspecified)	28	?	?	3	?	10
CCCCN(CC)CCNC(=O)c1cc2cc3ccc(Cl)cc3nc2o1	35	?	?	-9	1%[0.00184 µM]	-5
CC1(C)Cc2c(sc(NC(=O)/C=C/C(=O)O)c2C#N)CO1	-15	14%	2.9µM*	1	4.1µM*	-2
CC(=O)Nc1cc(-c2ccc(N3CCN(C)CC3)cc2)cn2c(-c3ccc(S(C)(=O)=O)cc3)cnc12	-5	nt	nt	nt	nt	nt
O=C(CSc1oc(-c2ccco2)nc1S(=O)(=O)c1ccc(Cl)cc1)NCC1CCCO1 (stereo unspecified)	-66*	?	?	-15	nt	-4
C[C@@H](C(=O)Nc1ccc2c(c1)OCO2)n1c(=O)[nH]c2ccccc2c1=O	52	-3%	?	29*	-41%	14
NC(=O)CC(NC(=O)Cc1ccc(Br)cc1)c1ccc(N2CCN(c3ccc(F)cc3)CC2)c([N+](=O)[O-])c1 (stereo unspecified)	-34	?	?	-3	?	-3
COc1ccc(Nc2nc(N)nc(CSC(=S)N3CCCCC3)n2)cc1	25	-21%	2%	36*	4%	48*
N#Cc1cnn2c(N)c(-c3ccc(Cl)cc3)cnc12	?	-15%	57%	-5	40%	5
CCCn1c(=N)c(C(=O)NC2CCCC2)cc2c(=O)n3cccc(C)c3nc21	-13	-28%	?	-7	1.9µM*	-2
COCCn1c(CNC(=O)c2ccccc2C)nc2cccnc21	-19	nt	nt	nt	nt	nt
SMILES	HCMV inh	HCV inh	Pf growth 96h	Shiga toxin inh	Pf growth 48h	CHX counter
c1ccc(COc2ccc(OCCN3CCCC3)cc2)cc1	-21	-24%	-20%	69*	76%	50*
O=C(Nc1ccc2c(c1)OCO2)c1cnc(Cl)c(Cl)c1	56	-10%	158%	nt	114%	nt
Cc1c(C(=O)N2CCN(C)CC2)oc2c1C(=O)CC(C)(C)C2	-5	3%	?	-10	14%	6
NC(=O)c1ccsc1NC(=O)c1ccc(S(=O)(=O)N2CCCC2)cc1	5	?	11%	139*	92%	33*
Cc1ccc(O)c(NC(=S)NC(=O)/C=C/c2ccccc2)c1	-8	2%	0%	7	-20%	5
COC(=O)c1c(-c2ccc(C)cc2)csc1NC(=O)c1c(-c2ccccc2)noc1C	-71*	7%	0%	-2	?	2
Clc1ccc(-c2c[n+](Cc3ccc(Br)cc3)c3n2CCCCC3)cc1	-68*	12%	0.059µM*	8	0.41µM*	5
COc1cc(C(=O)NNC(=O)COc2cccc(F)c2)ccc1OCC(=O)N1CCOCC1	-70*	-6%	-10%	nt	12%	nt
S=C(S)OC1CC2CC1C1CCCC21 (stereo unspecified)	-60*	46%	nt	nt	nt	nt
COc1ccc(S(=O)(=O)n2cccc2)c(OC)c1	-15	2%	26%	7	-2%	6
O=c1c2ccccc2nnn1COc1ccc(F)cc1Cl	-31	4%	126%	55*	211%	41*
O=C(Nc1nc(-c2ccccn2)cs1)C1COc2ccccc2O1 (stereo unspecified)	-83*	35µM*	0.37µM*	11	8.3µM*	10
CC(C)CCNC(=O)c1ccc(Cl)c(N)c1	nt	nt	55%	57*	36%	37*
Cc1ccc(-c2nnc(Nc3ccc(C(=O)N(C)C)cc3)c3ccccc23)cc1S(=O)(=O)NC(C)(C)CO	-16	-21%	?	-6	2.3µM*	1
O=C(CSc1nnnn1Cc1ccccc1)Nc1ccc2c(c1)OCCO2	17	-3%	4%[5.75 µM]	65	21%	23*
Cn1c(C(=O)N2CCC(C(=O)NCCc3ccccc3)CC2)cc2sccc21	-10	nt	nt	nt	nt	nt
COc1cc(C(=O)OCCNC(=O)c2ccccc2)cc(OC)c1OC	36	-29%	-44%	-12	nt	-3
C=CCNCc1ccc(C(=O)NCCCCCCC)cc1[N+](=O)[O-]	24	?	?	nt	?	nt
Cc1cn([C@@H](CCCCNC(=O)OC(C)(C)C)C(=O)NCCCCCCCCCCC(=O)N2CCN(C(=O)OC(C)(C)C)CC2)nn1	nt	?	5.2µM*	nt	2.6µM*	nt
OC(c1ccc(Cl)c(F)c1)c1ncc(-c2ccc(F)cc2)[nH]1 (stereo unspecified)	10	nt	nt	nt	nt	nt
CCc1nnc(NC(=O)c2ccc(S(=O)(=O)N(C)c3ccccc3)cc2)o1	-75*	7.1µM*	?	18	?	-4

Screens (PubChem)
